Reference: the supplement of paper PMC10849652
The full data set covers some 7,900 targets. This sample favours those with a hit. About 0.6% of all pairs of compound and target were hits. Values without a mark were called inactive.

Legend:
Test in all cases: log2 fold change, soluble protein after heating vs DMSO (PISA); higher = thermal stabilisation; K562 cells, 10 uM, 30 min; active = over 0.2 and 3.5 SD of the protein, either way, in both replicates (recomputed)
[1] = compound: CC1=C(C=C(C=C1)NC(=O)C2=CC(=CC=C2)C(C)(C)C#N)NC3=CC4=C(C=C3)N=CN(C4=O)C
Outline: (§1)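 Soluble protein was defined as the supernatant after 21,000xg for 90 min. It came from K562 cells at 2×10^6 cells/mL given 10 μM compound for 30 min, heated in aliquots for 3 min across 48°C-58°C, pooled, and extracted in PBS with 0.5% NP-40 at 4°C, and was quantified by TMTpro 16plex LC-MS/MS with equalised channel sums. Thermal stability against control samples, from duplicates, is reported as log2 fold change.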

[2] = compound: CC1=C(C=C(C=C1)NC(=O)C2=CC(=CC=C2)N(C)C)NC(=O)C3=CC=C(C=C3)O
Outline: as §1

[3] = compound: CC1=CC=C(C=C1)SC2=C3C=C(SC3=CN=C2)C(=O)N
Outline: as §1

[4] = compound: CC1=NC(=CC=C1)C2=C(N=C(N2)C(C)(C)C)C3=CC4=NC=CN=C4C=C3
Outline: as §1

Nexturastat A = compound: CCCCN(Cc1ccc(C(=O)NO)cc1)C(=O)Nc1ccccc1 [Nexturastat A]
Outline: as §1

vemurafenib = compound: CCCS(=O)(=O)Nc1ccc(F)c(C(=O)c2c[nH]c3ncc(-c4ccc(Cl)cc4)cc23)c1F [vemurafenib]
Outline: as §1

[5] = compound: CCCS(=O)(=O)Nc1ccc(F)c(C(=O)c2c[nH]c3ncc(Cl)cc23)c1F
Outline: as §1

[6] = compound: CCCc1cc(C)[nH]c(=O)c1CNC(=O)c1cc(-c2ccnc(N3CCN(C)CC3)c2)cc2c1cnn2C(C)C
Outline: as §1

givinostat = compound: CCN(CC)Cc1ccc2cc(COC(=O)Nc3ccc(C(=O)NO)cc3)ccc2c1 [givinostat]
Outline: as §1

barasertib = compound: CCN(CCCOc1ccc2c(Nc3cc(CC(=O)Nc4cccc(F)c4)[nH]n3)ncnc2c1)CCOP(=O)(O)O [barasertib]
Outline: as §1

[7] = compound: CC[C@@H]1C(=O)N(C)c2cnc(Nc3ccc(C(=O)NC4CCN(C)CC4)cc3OC)nc2N1C1CCCC1
Outline: as §1

volasertib = compound: CC[C@@H]1C(=O)N(C)c2cnc(Nc3ccc(C(=O)N[C@H]4CC[C@H](N5CCN(CC6CC6)CC5)CC4)cc3OC)nc2N1C(C)C [volasertib]
Outline: as §1

[8] = compound: CC[C@H](C)N1C=C(C2=C(C=C(C=C21)C3=CN=C(C=C3)N4CCNCC4)C(=O)NCC5=C(C=C(NC5=O)C)C)C
Outline: as §1

epoxomicin = compound: CC[C@H](C)[C@@H](C(=O)N[C@@H]([C@@H](C)O)C(=O)N[C@@H](CC(C)C)C(=O)[C@]1(CO1)C)NC(=O)[C@H]([C@@H](C)CC)N(C)C(=O)C [epoxomicin]
Outline: as §1

[9] = compound: CCn1c(C(=O)N(C2CC2)C2CC2)cc2c3c(ncn3C)c(Nc3cc(C)n(C)n3)nc21
Outline: as §1

[10] = compound: CCn1cc(-c2ccnc3[nH]c(-c4cccc(CN(C)C)c4)cc23)c(-c2ccc(NC(=O)N(C)C)cc2)n1
Outline: as §1

[11] = compound: CN(C)CC(=O)Nc1ccc2[nH]c(=O)c3ccccc3c2c1
Outline: as §1

rosiglitazone = compound: CN(CCOC1=CC=C(C=C1)C[C@H]2C(=O)NC(=O)S2)C3=CC=CC=N3 (racemic) [rosiglitazone]
Outline: as §1

[12] = compound: CN1C2=C(C3=C1C(=O)N(N=C3)CC4=CC(=CC=C4)N)SC(=C2)S(=O)C
Outline: as §1

[13] = compound: CN1CCC(CNc2ccc3ncc(-c4cccc(OC(F)(F)F)c4)n3n2)CC1
Outline: as §1

UniProt Q9NR45, sequence (Q9NR45 whole entry, looked up): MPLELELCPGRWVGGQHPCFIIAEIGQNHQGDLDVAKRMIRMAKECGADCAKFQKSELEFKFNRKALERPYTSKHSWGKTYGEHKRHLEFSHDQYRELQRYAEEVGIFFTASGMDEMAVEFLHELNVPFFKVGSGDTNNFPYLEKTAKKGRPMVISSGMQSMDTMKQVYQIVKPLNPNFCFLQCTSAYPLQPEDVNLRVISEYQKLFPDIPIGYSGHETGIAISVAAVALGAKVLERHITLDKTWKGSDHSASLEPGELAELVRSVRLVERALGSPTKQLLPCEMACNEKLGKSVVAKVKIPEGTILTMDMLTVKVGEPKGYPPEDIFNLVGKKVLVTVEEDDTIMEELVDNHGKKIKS
UniProt Q14978, sequence (Q14978 whole entry, looked up): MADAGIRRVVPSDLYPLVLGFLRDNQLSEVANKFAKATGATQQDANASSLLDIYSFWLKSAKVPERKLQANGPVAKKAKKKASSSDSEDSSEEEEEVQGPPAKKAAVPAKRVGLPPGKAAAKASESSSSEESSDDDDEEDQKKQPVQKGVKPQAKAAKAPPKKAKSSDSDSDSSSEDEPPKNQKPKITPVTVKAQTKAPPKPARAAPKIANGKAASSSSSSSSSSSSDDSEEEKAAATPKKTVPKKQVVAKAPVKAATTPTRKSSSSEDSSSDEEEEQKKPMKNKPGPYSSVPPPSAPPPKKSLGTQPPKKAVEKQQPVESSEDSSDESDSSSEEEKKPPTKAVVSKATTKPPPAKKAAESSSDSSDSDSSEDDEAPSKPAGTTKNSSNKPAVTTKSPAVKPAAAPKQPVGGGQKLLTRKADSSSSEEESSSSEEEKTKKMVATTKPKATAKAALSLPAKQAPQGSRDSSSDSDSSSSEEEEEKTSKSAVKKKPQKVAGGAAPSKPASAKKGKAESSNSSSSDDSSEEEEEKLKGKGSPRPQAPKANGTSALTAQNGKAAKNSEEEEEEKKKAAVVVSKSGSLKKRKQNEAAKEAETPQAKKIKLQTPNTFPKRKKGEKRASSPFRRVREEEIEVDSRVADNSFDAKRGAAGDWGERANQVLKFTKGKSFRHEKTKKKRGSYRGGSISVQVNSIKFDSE
UniProt Q96I59, sequence (Q96I59 whole entry, looked up): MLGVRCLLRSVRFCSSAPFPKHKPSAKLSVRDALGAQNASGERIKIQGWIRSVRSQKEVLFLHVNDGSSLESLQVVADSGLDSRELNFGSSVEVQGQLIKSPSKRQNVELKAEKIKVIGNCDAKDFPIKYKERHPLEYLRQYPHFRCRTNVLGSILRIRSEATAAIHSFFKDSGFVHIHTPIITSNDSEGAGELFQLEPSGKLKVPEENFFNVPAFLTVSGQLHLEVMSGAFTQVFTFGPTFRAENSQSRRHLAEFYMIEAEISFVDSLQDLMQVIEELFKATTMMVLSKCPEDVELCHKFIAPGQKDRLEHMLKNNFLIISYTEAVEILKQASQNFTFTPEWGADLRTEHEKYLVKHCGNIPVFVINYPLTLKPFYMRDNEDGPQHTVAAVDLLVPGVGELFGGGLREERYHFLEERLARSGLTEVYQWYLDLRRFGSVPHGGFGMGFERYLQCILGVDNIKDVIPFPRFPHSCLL
UniProt Q9BW27, sequence (Q9BW27 whole entry, looked up): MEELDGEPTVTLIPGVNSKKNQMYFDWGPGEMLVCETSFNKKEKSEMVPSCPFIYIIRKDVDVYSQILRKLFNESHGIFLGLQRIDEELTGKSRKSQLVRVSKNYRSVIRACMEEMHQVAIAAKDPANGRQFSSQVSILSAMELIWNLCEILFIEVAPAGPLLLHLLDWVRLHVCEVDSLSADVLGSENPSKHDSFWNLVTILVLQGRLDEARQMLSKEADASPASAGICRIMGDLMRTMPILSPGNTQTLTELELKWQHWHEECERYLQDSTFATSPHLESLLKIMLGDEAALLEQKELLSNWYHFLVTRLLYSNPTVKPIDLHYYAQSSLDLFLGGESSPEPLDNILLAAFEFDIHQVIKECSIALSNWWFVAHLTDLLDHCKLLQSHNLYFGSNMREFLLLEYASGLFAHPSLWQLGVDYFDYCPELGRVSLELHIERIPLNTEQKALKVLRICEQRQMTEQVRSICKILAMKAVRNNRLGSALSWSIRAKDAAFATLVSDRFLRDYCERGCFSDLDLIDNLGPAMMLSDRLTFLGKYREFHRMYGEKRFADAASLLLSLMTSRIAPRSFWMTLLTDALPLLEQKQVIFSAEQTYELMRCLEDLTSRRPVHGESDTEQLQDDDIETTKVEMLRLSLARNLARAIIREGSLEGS
UniProt Q15102, sequence (Q15102 whole entry, looked up): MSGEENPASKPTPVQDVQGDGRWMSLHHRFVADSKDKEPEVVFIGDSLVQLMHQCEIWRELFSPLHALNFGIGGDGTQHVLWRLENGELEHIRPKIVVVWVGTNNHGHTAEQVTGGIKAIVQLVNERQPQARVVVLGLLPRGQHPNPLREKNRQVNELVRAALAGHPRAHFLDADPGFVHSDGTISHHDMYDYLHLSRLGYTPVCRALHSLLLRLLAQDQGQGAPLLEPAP
UniProt Q13952, sequence (Q13952 whole entry, looked up): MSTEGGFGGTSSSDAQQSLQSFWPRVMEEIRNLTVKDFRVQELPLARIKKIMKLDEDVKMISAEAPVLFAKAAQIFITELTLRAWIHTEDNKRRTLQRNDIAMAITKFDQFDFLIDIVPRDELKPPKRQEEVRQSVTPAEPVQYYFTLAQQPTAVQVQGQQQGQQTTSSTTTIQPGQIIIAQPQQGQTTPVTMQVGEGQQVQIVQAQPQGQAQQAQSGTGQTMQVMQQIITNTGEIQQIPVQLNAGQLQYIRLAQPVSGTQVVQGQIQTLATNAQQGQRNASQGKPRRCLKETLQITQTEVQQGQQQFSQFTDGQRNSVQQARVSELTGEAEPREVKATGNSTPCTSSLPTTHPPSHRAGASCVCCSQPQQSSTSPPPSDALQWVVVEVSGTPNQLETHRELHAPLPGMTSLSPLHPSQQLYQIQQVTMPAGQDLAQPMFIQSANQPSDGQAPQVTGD
UniProt O00217, sequence (O00217 whole entry, looked up): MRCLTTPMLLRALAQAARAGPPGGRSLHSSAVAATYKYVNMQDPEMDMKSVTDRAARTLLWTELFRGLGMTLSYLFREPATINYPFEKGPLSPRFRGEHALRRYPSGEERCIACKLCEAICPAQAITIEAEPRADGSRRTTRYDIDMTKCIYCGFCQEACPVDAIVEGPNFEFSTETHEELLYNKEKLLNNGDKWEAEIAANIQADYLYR
UniProt Q9Y2A7, sequence (Q9Y2A7 whole entry, looked up): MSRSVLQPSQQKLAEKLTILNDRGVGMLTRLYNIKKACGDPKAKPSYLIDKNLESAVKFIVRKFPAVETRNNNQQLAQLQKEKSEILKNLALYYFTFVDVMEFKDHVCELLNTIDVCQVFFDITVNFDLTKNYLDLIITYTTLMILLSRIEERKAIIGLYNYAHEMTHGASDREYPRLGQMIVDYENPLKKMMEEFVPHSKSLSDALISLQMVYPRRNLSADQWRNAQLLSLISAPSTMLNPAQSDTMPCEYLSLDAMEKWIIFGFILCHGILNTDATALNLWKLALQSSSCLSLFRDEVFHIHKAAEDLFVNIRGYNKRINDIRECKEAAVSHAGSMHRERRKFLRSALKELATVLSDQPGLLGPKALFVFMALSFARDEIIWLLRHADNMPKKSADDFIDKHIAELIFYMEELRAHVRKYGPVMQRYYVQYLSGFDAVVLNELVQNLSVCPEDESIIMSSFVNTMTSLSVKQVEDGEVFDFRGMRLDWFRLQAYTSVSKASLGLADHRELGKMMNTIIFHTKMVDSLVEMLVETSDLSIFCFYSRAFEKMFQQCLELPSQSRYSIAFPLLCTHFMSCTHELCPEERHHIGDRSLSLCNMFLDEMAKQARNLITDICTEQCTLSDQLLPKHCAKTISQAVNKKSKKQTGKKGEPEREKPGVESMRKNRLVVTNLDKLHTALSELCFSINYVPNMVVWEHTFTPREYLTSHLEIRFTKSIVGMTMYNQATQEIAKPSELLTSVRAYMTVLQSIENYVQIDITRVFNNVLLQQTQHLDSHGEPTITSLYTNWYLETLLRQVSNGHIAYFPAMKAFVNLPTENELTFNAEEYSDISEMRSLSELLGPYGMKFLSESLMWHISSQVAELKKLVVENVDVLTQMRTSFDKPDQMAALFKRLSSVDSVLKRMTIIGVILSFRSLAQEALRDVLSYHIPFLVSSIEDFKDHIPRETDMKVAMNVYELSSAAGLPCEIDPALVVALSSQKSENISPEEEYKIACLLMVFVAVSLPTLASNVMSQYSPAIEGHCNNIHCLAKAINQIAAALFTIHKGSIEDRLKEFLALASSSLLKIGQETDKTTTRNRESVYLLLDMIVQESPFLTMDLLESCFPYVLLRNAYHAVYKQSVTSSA

| Target | log2 fold change [1] | log2 fold change [2] | log2 fold change [3] | log2 fold change [4] | log2 fold change (Nexturastat A) | log2 fold change (vemurafenib) | log2 fold change [5] | log2 fold change [6] | log2 fold change (givinostat) | log2 fold change (barasertib) | log2 fold change [7] | log2 fold change (volasertib) | log2 fold change [8] | log2 fold change (epoxomicin) | log2 fold change [9] | log2 fold change [10] | log2 fold change [11] | log2 fold change (rosiglitazone) | log2 fold change [12] | log2 fold change [13] |
| --- | --- | --- | --- | --- | --- | --- | --- | --- | --- | --- | --- | --- | --- | --- | --- | --- | --- | --- | --- | --- |
| NUDT1 (UniProt P36639) | -0.016 | -0.058 | -0.064 | -0.164 | -0.086 | -0.004 | 0.209 | -0.026 | -0.042 | -0.03 | 0.971 (active) | 1.35 (active) | -0.012 | -0.039 | -0.113 | -0.19 | 0.06 | 0.054 | -0.088 | 0.157 |
| OXA1L (UniProt Q15070) | -0.013 | 0.01 | 0.02 | 0.01 | -0.021 | 0.022 | -0.013 | -0.049 | 0.003 | -0.012 | -0.067 | -0.014 | -0.015 | -0.046 | 0.013 | -0.012 | -0.019 | 0.016 | -0.027 | -0.221 (active) |
| MTOR (UniProt P42345) | -0.033 | -0.05 | 0.02 | -0.006 | 0.009 | 0.024 | 0.071 | 0.008 | 0.038 | 0.059 | -0.131 | -0.305 (active) | 0.04 | -0.021 | -0.05 | -0.073 | 0.036 | 0.058 | 0.017 | -0.286 (active) |
| NDUFS8 (UniProt O00217) | 0.02 | 0 | 0.03 | 0.018 | -0.136 | 0.02 | -0.006 | -0.092 | -0.014 | -0.004 | -0.103 | -0.097 | -0.005 | 0.039 | -0.003 | -0.043 | 0 | 0.039 | -0.069 | -0.41 (active) |
| NFYC (UniProt Q13952) | 0.005 | 0.011 | -0.061 | 0.019 | -0.087 | -0.006 | -0.001 | -0.031 | 0.001 | 0.028 | 0.012 | 0.015 | -0.021 | -0.001 | 0.006 | -0.015 | 0.041 | 0.059 | -0.063 | 0 |
| NANS (UniProt Q9NR45) | 0.063 | -0.02 | 0.035 | 0.007 | -0.196 | -0.001 | 0.026 | 0.007 | -0.025 | 0.01 | 0.015 | -0.013 | 0.032 | 0.016 | 0.04 | -0.041 | 0.009 | 0.032 | -0.434 (active) | 0.034 |
| NARS2 (UniProt Q96I59) | -0.016 | 0.002 | -0.011 | 0.019 | -0.071 | -0.01 | 0.038 | -0.033 | -0.076 | 0.002 | -0.021 | -0.043 | 0.045 | 0.048 | 0.034 | -0.055 | 0.001 | 0.026 | -0.034 | -0.182 |
| NCKAP1 isoform 2 (UniProt Q9Y2A7) | 0.039 | 0.009 | 0.004 | 0.033 | 0.02 | 0.036 | 0.015 | 0.064 | 0.021 | -0.009 | 0.002 | -0.25 (active) | 0.031 | 0.01 | -0.003 | -0.036 | 0.043 | 0.011 | -0.042 | -0.027 |
| MRPL47 (UniProt Q9HD33) | 0.035 | -0.045 | -0.03 | -0.078 | 0.139 | -0.117 | -0.097 | 0.073 | 0.052 | -0.047 | 0.094 | -0.038 | 0.044 | 0.061 | -0.021 | 0.235 | -0.036 | -0.027 | 0.071 | -0.325 |
| NOLC1 isoform 2 (UniProt Q14978) | -0.074 | -0.004 | -0.082 | -0.051 | 0.018 | -0.088 | -0.032 | 0.104 | 0.143 | -0.033 | -0.155 | -0.024 | -0.051 | -0.06 | -0.015 | 0.047 | -0.048 | -0.018 | 0.026 | -0.112 |
| NUP85 (UniProt Q9BW27) | -0.02 | 0.025 | 0.102 | -0.001 | -0.041 | 0.01 | 0.019 | -0.02 | 0.015 | 0.017 | -0.158 | -0.561 (active) | -0.008 | 0.022 | -0.024 | -0.01 | -0.004 | 0.019 | -0.038 | -0.045 |
| PAFAH1B3 (UniProt Q15102) | 0 | -0.096 | 0.098 | 0.03 | 0.019 | -0.014 | -0.012 | 0.005 | -0.022 | 0.035 | -0.017 | 0.011 | 0.042 | 0.063 | -0.102 | -0.098 | 0.069 | 0.021 | -0.012 | 0.001 |
